Screens (PubChem)
SMARCA2 act = activators of SMARCA2 function; MG213 cells, MMTV-luciferase reporter, dexamethasone, overnight; activation, % at 9.1 µM; actives 1% (n = 370,000); in the data active = activation above about 7.8%;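 also: 0% = vehicle wells and 100% = reference activator wells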
Vif imaging = blocks HIV Vif function; HEK293T cells, Vif self-association by quenched fluorescence, imaging, 24 h; actives 0.35% (n = 340,000); inhibition, % at 7.49 µM; in the data active = inhibition above about 50%, passing the limit was not always enough
NadD block = blocks S. aureus nicotinate mononucleotide adenylyltransferase; purified NadD enzyme, colorimetric absorbance read-out; inhibition, % at 20 µM; actives 0.78% (n = 360,000); in the data active = inhibition above about 26%
GRIN3A LBD mod = modulates the human NR3A ligand-binding domain | NR3A LBD differential scanning fluorimetry, Tm shift; 0% = protein alone, 100% = glycine-bound protein | actives 2.5% (n = 340,000) | Tm shift relative to glycine control, % at 25 µM;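 active = melting temperature shift of at least 10% of the positive control shift, at one fixed dose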
SKN-1 block = C. elegans SKN-1 inhibition | C. elegans VP596 Pgst-4::GFP/RFP ratio, acrylamide-induced, 24 h | inhibition, % at 21.8 µM | actives 0.49% (n = 360,000) | AID 624304;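 active = interference check ratio from 0.5 to 1.5 plus GFP to RFP signal ratio inhibition reaching or exceeding a fixed threshold, cut at about 30% in these data, passing the limit was not always enough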
esBAF inh = blocks esBAF chromatin remodeling in mouse ES cells. reporter increase, % at 12.5 µM. Bmi1-luciferase knock-in reporter, 24 h; 100% = twice the neutral-well signal. actives 2% (n = 350,000); in the data active = activation above about 40%;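 also: 0% = median of the plate's neutral control wells and 100% = double that signal; a rise in the Bmi1 reporter signal indicates esBAF inhibition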
* marks the source's active call; other numbers are inactive results; ? = inconclusive; · = no result given. In the library only some 5.2% were active in any assay of this set; here they are far more common.

SMILES	SMARCA2 act	Vif imaging	NadD block	GRIN3A LBD mod	SKN-1 block	esBAF inh
O=C(OCCN1C(=O)c2cccc3c(N4CCOCC4)ccc(c23)C1=O)c1ccc(Cl)cc1Cl	0	-5	-9	11*	-16	·
CN(C)c1ccc2c(c1)[C@@H]1C[C@@H](CC(=O)N3CCc4ccccc4C3)O[C@H](CO)[C@@H]1O2	·	·	·	·	·	-1
O=C1NC(c2cccc(OCc3ccccc3)c2)Nc2ccccc21 (stereo not given)	-5	-6	-4	13*	7	·
O=C1Cc2ccccc2Sc2ccccc21	1	·	-8	-3	32	-5
COC(=O)c1ccccc1NC(=O)c1cc(-c2cccs2)on1	-2	10	-1	-1	-28	9
Cc1ccc(C)c(-c2nc3ccc(N)cc3[nH]2)c1	-4	1	7	3	5	17
COc1ccc(/C=N/c2c(-c3ccc(OC)cc3)nc3n2CCS3)cc1	-2	-1	14	-32	10	17
COc1ccc(NC(=O)NC(C(F)(F)F)C(F)(F)F)cc1	-1	1	0	4	43*	0
COc1ccc(-c2cc(=Nc3c(C)n(C)n(-c4ccccc4)c3=O)c3ccccc3o2)cc1	1	-4	8	-2	-9	?
C[C@@H]1CN([C@@H](C)CO)C(=O)c2cc(C#Cc3ccccn3)cnc2O[C@H]1CN(C)Cc1ccccc1	·	·	·	·	·	-2
COc1ccc(OCCCC(=O)Nc2ccc(N3CCCCC3)cc2)cc1	-3	2	-3	3	-13	·
COc1ccc(NC(=O)N[C@@H]2CC[C@H](CCNS(=O)(=O)c3cccc(Cl)c3)O[C@@H]2CO)cc1	·	·	·	·	·	-4
c1ccc(Nc2nc(-c3cccs3)cs2)nc1	2	12	-1	-1	72*	-33
CC/C(=N/O)c1cnnc(SC)n1	-4	5	6	-2	-2	2
O=C(Nc1ccc(N2CCN(Cc3ccccc3)CC2)cc1)c1ccccc1[N+](=O)[O-]	0	-4	-2	0	5	·
Nc1nonc1-n1nnc(C(=O)N/N=C/c2cccs2)c1CSc1ccccc1	-1	-1	3	37*	-15	3
COc1ccc(-c2ccc(C#N)c(SCC(=O)Nc3sc4c(c3C#N)CCC4)n2)cc1	-1	-6	17	-22	33	·
CCOC(=O)C1CCCN(C(=O)c2cc(S(=O)(=O)N(C)C)ccc2N2CCCC2)C1 (stereo not given)	-3	56*	-2	11*	-4	2
C/C(=N\NC(=O)c1ccn(C)n1)c1ccc(NC(=O)c2cccc(F)c2)cc1	2	1	-6	16*	-5	·
C[C@@H]1CN([C@H](C)CO)C(=O)c2cc(NC(=O)CCN3CCOCC3)ccc2O[C@@H]1CN(C)C(=O)Nc1cccc2ccccc12	·	·	·	·	·	-3
CCCCOc1ccc(C(=O)NC)cc1	0	-4	-2	-3	28*	12
CC(C)=CCc1cc([C@@H]2COc3c(ccc4c3C=CC(C)(C)O4)C2)c(O)cc1O	-1	-55	5	27*	8	2
Cc1cccc(NC(=O)COc2ccc3oc4c(c3c2)CCCC4)n1	-3	8	0	-1	-23	17
COc1ccc(S(=O)(=O)NCC(=O)N(CC(=O)NCC2CCCO2)Cc2ccccc2)cc1 (stereo not given)	-1	71*	-1	0	-13	3
CCC(Sc1nc2ccsc2c(=O)n1Cc1ccc(C(=O)O)cc1)C(=O)Nc1cc(Cl)ccc1C (stereo not given)	-4	3	19	·	6	7
SMILES	SMARCA2 act	Vif imaging	NadD block	GRIN3A LBD mod	SKN-1 block	esBAF inh
COc1cccc(N2CCN(C(=O)c3ccc4ccccc4c3)CC2)c1	1	-4	2	0	0	9
COc1ccc(NC(=S)NCCc2c[nH]c3ccccc23)cc1	-1	-1	-2	26*	2	14
C[C@@H]1CN([C@@H](C)CO)C(=O)c2cc(-c3ccc(C#N)cc3)cnc2O[C@@H]1CN(C)C(=O)c1ccccc1	·	·	·	·	·	3
COc1cccc(C(=O)NN2CC(O)=C(c3nc(C)cs3)C2=N)c1	-2	4	-3	0	5	·
Cc1ccc(C(=O)CSc2nnc(C3CC3)n2C2CC2)s1	2	-2	-3	-3	16	46*
CO[C@@H]1CN(C)C(=O)c2cc(NC(=O)C3CCC3)ccc2OC[C@H](C)N(CC2CCCCC2)C[C@H]1C	·	·	·	·	·	3
CN1/C(=C\C(=O)CSc2nnc(NCc3ccccc3)s2)C(C)(C)c2ccccc21	-3	-17	7	-4	45*	·
COc1cc(OC)cc(-c2sc3ccc(OC)cc3c2-c2ccc(OCCN3CCOCC3)cc2)c1	·	61*	-9	11*	12	0
O=C(Nc1ccc(C(=O)N2CCCCC2)cc1)c1cccs1	3	3	-6	-1	8	0
COc1ccc(-c2ccc3c(c2)S(=O)(=O)c2cccc(C(=O)NCCOc4ccccc4)c2C3=O)cc1OC	·	6	11	0	13	-3
Cc1ccc(S(=O)(=O)N(C)C[C@H]2Oc3ccc(N(C)C)cc3CC(=O)N([C@H](C)CO)C[C@@H]2C)cc1	·	·	·	·	·	0
O=C(O)c1cc([N+](=O)[O-])ccc1NCc1ccccc1	-2	6	-5	0	8	·
CCN1c2ccccc2-c2nc3ccccc3n2C1c1ccco1 (stereo not given)	-8	-10	-2	-3	-3	-9
C[C@H](O)C#Cc1cnc2c(c1)C(=O)N([C@H](C)CO)C[C@H](C)[C@@H](CN(C)C(=O)c1ccncc1)O2	·	·	·	·	·	8
Cc1cc2nc(-c3ccccc3O)[nH]c2cc1C	5	-18	5	27*	13	5
O=C(CSc1nnc(NC(=O)c2ccco2)s1)Nc1ccccc1	7	-2	-3	3	-5	·
O=C(CCc1nnc(CCCc2ccccc2)o1)NCCc1ccco1	7.8*	3	-4	-1	4	·
C[C@@H]1CN([C@@H](C)CO)C(=O)c2cc(-c3cncnc3)cnc2O[C@H]1CN(C)C(=O)Cc1ccccn1	·	·	·	·	·	-8
O=C(NCC1CC1)[C@@H]1[C@@H](CO)[C@@H]2Cn3c(cccc3=O)[C@H]1N2C(=O)c1cccnc1	·	·	·	·	·	-3
CCCNC(=O)C[C@@H]1CC[C@@H]2[C@H](COC[C@@H](O)CN2C(=O)Nc2ccc3c(c2)OCO3)O1	·	·	·	·	·	8
Cc1ccc(-n2c(C)cc(/C=N/NC(=O)Cn3c4ccccc4c(=O)c4ccccc43)c2C)cc1	-1	6	37*	5	7	·
COc1ccc(-c2cc(-c3n[nH]c(=S)n3-c3cc(OC)ccc3OC)[nH]n2)cc1	-2	9	14	4	12	·
CC(=O)c1sc(N/N=C/c2cccc([N+](=O)[O-])c2)nc1C	4	-10	8	-4	-16	60*
O=C(NCCc1nc(-c2ccccc2)cs1)c1ccc(Br)cc1	-4	-15	2	-7	11	·
CC(OC(=O)Nc1cccc(Cl)c1)C(=O)OC1CCCCC1 (stereo not given)	-2	-1	-9	-5	-3	54*
